Measurements: PubChem BioAssay AID1347056 (Sanford-Burnham Center for Chemical Genomics, 2019)
Among all 360,000 compounds or so, about 3,600 (1%) were called active. What follows is part of a selection rich in actives, with near analogues and random picks from the rest. Unmarked numbers belong to inactive results.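 The calls were made as follows: active = compounds whose plate-normalised and pattern-corrected inhibition of the luciferase reporter signal at the single screening dose is 50% or more; inactive = the rest.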

assay: TROY pathway blockers in reporter cells – Q293 LMP1-TROYcd cells, NF-kB luciferase, uHTS, primary screen (AID 1347056); conditions: 4 h, at 10 µM, hits give high values

SMILES	inhibition
CN(C)/C=C/C(=O)c1cnc2sccn2c1=O	11.6%
O=C(NCc1nnc(SCC(=O)N2CCC(Cc3ccccc3)CC2)o1)c1ccco1	3.48%
Cc1ccccc1NC(=O)C1CCCN(C(=O)NCc2ccccc2)C1 (stereo not drawn)	-8.74%
Cc1cccc(C(=O)OC(C)CN2CCN(C)CC2)c1 (stereo not drawn)	58% (active)
Cc1cc(N)n(-c2ccc(S(=O)(=O)N3CCCC3)cc2[N+](=O)[O-])n1	1.51%
O=C1c2ccccc2C(=O)N1CCC(c1ccccc1)c1ccco1 (stereo not drawn)	-65.2%
O=C(Oc1ccc(-c2nnco2)cc1)c1ccc(F)c(S(=O)(=O)N2CCOCC2)c1	40.2%
O=C(Nc1nnc(COc2ccccc2)s1)Nc1ccccc1F	-7.72%
N#Cc1c(NC(=O)CCCN2C(=O)c3ccccc3C2=O)oc(-c2ccccc2)c1-c1ccccc1	-11.3%
O=C(Cc1cccc2ccccc12)NCCC1=CCCCC1	80.3% (active)
Cc1noc(C)c1COc1cccc(C(=O)Nc2cccnc2)c1	11.8%
CCOC(=O)c1cnc(COc2ccccc2Cl)[nH]c1=O	-7.4%
Clc1ccc(-c2cccc3nccn23)cc1	-13.8%
O=C(NCCN1CCOCC1)c1ccc(/C=C2\Sc3ccccc3N(Cc3ccc(F)cc3)C2=O)cc1	51% (active)
CCCCCCc1cc2cc(-c3nnc(-c4ccccc4)o3)c(=O)oc2cc1O	61.6% (active)
Cc1cccc(NC(=O)/C=C/c2ccc3c(c2)OCO3)n1	-33.1%
N/C(=N\OC(=O)c1ccc([N+](=O)[O-])cc1)c1ccccn1	-41.5%
Cc1ccccc1N1CCN(Cc2nc(Cc3ccccc3F)no2)CC1	-8.4%
CCCC(C(=O)NC1CCCC1)N(C(=O)Cn1nnc(-c2ccc(C)o2)n1)c1cccc(O)c1 (stereo not drawn)	-5.35%
Cc1ccccc1OCC(=O)Nc1ccc(N2CCN(C(=O)C(C)C)CC2)c(Cl)c1	52.5% (active)

SMILES	inhibition
Cc1ccc(CNCc2ccc3c(c2)OCO3)c(C)c1	-5.84%
Cc1ccc(CS(=O)Cc2ccc(C(=O)N3CCOCC3)o2)cc1 (stereo not drawn)	-4.44%
CN1CCCN(S(=O)(=O)c2ccc3c(c2)OCCO3)CC1	-12.9%
O=C(/C=C/c1ccc(Cl)c([N+](=O)[O-])c1)c1cccnc1	64.6% (active)
CCCn1c(C(Cc2ccccc2)NC(=O)COC)nc2ccccc21 (stereo not drawn)	-16.1%
CCCCCc1c(Cc2ccccc2)ncn1CCc1ccccc1OC	49.9%
Cc1ccc(C)c(C(=O)COC(=O)Cn2[nH]c(=O)c3ccccc3c2=O)c1	-0.89%
COCCn1c(C)cc(C(=O)COC(=O)CNC(=O)c2ccco2)c1C	-1.63%
CC(=O)Nc1ccc(S(=O)(=O)N2CCC(N(C)CCC(C)C)CC2)cc1	15.7%
OCc1nc(CO)n(Cc2ccccc2)n1	11.6%
O=C(NCCN1CCOCC1)/C(=C/c1ccc(F)cc1)NC(=O)c1ccccc1	-11.7%
Cc1ccc2occ(/C=N/NC(=O)c3ccccc3C)c(=O)c2c1	57.9% (active)
O=C(NCCS(=O)(=O)NCc1ccc(Cl)cc1)c1ccccc1	4.3%
COc1ccccc1N(C)S(=O)(=O)c1ccc(Cl)c(C(=O)Nc2ccncc2)c1	-12.4%
CN(CCO)c1ccc(/C=N/Nc2nncc3ccccc23)cc1	-22.8%
Cc1ccc2c(c1)N(CC(=O)N1CCCC(C)C1)C(=O)CO2 (stereo not drawn)	-0.08%
COc1cccc(N=c2oc3c(C)ncc(CO)c3cc2C(N)=O)c1	-39.2%
CC(C)CN(C(=O)CN1CCN(S(=O)(=O)c2ccccc2)CC1)c1c(N)n(CC(C)C)c(=O)[nH]c1=O	3.32%
CC(=O)Nc1ccc(S(=O)(=O)NC2Cc3ccccc3C2)cc1	-3.14%
COc1ccc(/C=N/Nc2ncnc3sc4c(c23)CCCC4)cc1O	82.7% (active)

SMILES	inhibition
COc1ccc2c(c1)c(=Cc1ccc(N(C)C)cc1)c1cc(-c3ccccc3)[n+](C)n12	69.4% (active)
CCCCC(=O)Nc1c2c(nn1-c1ccc([N+](=O)[O-])cc1)CS(=O)(=O)C2	-5.93%
CC1(c2ccccc2)NC(=O)N(CC(=O)Nc2cc(Cl)ccc2N2CCOCC2)C1=O (stereo not drawn)	-24.9%
CC(=O)c1ccc(NC(=O)C(C)OC(=O)c2ccc(NS(=O)(=O)c3ccc4[nH]c(=O)[nH]c4c3)cc2)cc1 (stereo not drawn)	-12.5%
O=C(O)c1ccc2c(=O)n3c(nc2c1)/C(=C/c1ccc(OC(F)F)cc1OC(F)F)CC3	1.62%
O=C(Nc1ccc(Cl)cc1)/C(=C1\CCCN1)[N+](=O)[O-]	-75.7%
O=C(c1cc(COc2c(F)cccc2F)on1)N1CCSCC1	-17%
COc1ccc(C(C)=O)cc1CN1C(=O)NC2(CCCCC2C)C1=O (stereo not drawn)	19%
CSCCNCc1cn(-c2ccc(F)cc2F)nc1-c1ccccc1C	1.03%
CCCCCCCNc1nc(Cl)nc(NCCO)n1	4.41%
CC(C)c1cc(C(=O)O)on1	-0.05%
CCOC(=O)c1c(C)[nH]c2c1-c1ccccc1C(=O)C2=O	63.1% (active)
COc1cccc(/C=C(/CC(=O)Nc2ccc(N3CCOCC3)cc2)c2nc3ccccc3s2)c1	54.8% (active)
CC(C)C(C)(C#N)NC(=O)CSc1nncn1-c1ccccc1 (stereo not drawn)	-7.95%
CCOC(=O)N1CCN(C(=O)c2ccc3c(=O)n(CCc4ccc(OC)c(OC)c4)c(=O)[nH]c3c2)CC1	1.87%
Cc1ccc(OCCCC(=O)NC(C)c2ccccc2)c(C)c1 (stereo not drawn)	-19.3%
Cc1ccc(NC(=O)C2CCCN(S(=O)(=O)c3c(C)noc3C)C2)c(C)c1 (stereo not drawn)	-7.46%
CSc1ncnc2c1ncn2CCCNCC1CCCCC1	10.9%
